{
  "source": "PubChem BioAssay AID686978",
  "about": "(National Center for Advancing Translational Sciences (NCATS), 2013)",
  "note": "Screen size: about 420,000 compounds; about 64,000 (15%) were called active. Inconclusive results (about 27%) are left out. Only a sample is shown. A number with no mark means an inactive call. Calls come from the whole dose curve; as a rule, active = well fitted inhibition curve with a large enough effect; inconclusive = small, poorly fitted or top-dose-only effect; inactive = flat fitted curve, though single readings scatter. % is set by controls: 0 for no effect and ±100 for the full control effect; potency is the fitted concentration of half-maximal effect.",
  "data": [
    {"assay": "qHTS for Inhibitors of human tyrosyl-DNA phosphodiesterase 1 (TDP1): qHTS in cells in absence of CPT; note: nearly all actives have a fitted effect of over 55% in size", "conditions": "DT40 Tdp1-/- hTDP1 cells, no CPT, ATP luminescence, 48 h; activity change, negative = growth inhibition: at 46.2 µM (top of the series)", "outline": "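Luminescent ATP content (CellTiter-Glo) served as the growth readout. Knockout chicken DT40 cells expressing human TDP1 were exposed to compounds without camptothecin for a minimum 48 hr at 37 °C.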", "values": [
      {"smiles": "O=C(CSc1nc2ccccc2c(=O)n1-c1ccc(F)cc1)NC1CC1", "activity change, negative = growth inhibition": "16.1%"},
      {"smiles": "COc1ccc(C2C(=O)N(C3CCCCCC3)CC(=O)N2CCc2ccc(Cl)cc2)cc1OC", "note": "(stereo not given)", "Potency": "23.1 µM (active)"},
      {"smiles": "COc1ccccc1-n1c(-c2cc(-c3ccco3)[nH]n2)n[nH]c1=S", "activity change, negative = growth inhibition": "-5.33%"},
      {"smiles": "CCCc1ccc(OCc2ccc(C(=O)N/N=C/c3cccc([N+](=O)[O-])c3)o2)c(OC)c1", "Potency": "6.51 µM (active)"},
      {"smiles": "Cc1ccc(C(=O)NNC(=O)c2ccc3c(c2)OCCO3)cc1", "activity change, negative = growth inhibition": "20.7%"},
      {"smiles": "CC(C)(C)n1nnnc1C(c1ccccc1F)N1CCN(C(=O)c2ccco2)CC1", "note": "(stereo not given)", "activity change, negative = growth inhibition": "-12.2%"},
      {"smiles": "COc1ccccc1NC(=O)CSc1nnc(Cn2nnc(-c3ccccc3)n2)n1-c1ccccc1", "Potency": "20.6 µM (active)"},
      {"smiles": "CCOc1ccc(NC(=O)CC2NCCNC2=O)cc1", "note": "(stereo not given)", "activity change, negative = growth inhibition": "17.8%"},
      {"smiles": "C[C@]12CC[C@H](O)CC1=CCC1C2CC[C@@]2(C)C1CC[C@@H]2NC(=O)CCC(=O)O", "note": "(stereo not given in full)", "activity change, negative = growth inhibition": "-8.9%"},
      {"smiles": "CC(NC(=O)CN(C)S(=O)(=O)c1ccc(F)cc1)C1CC2CCC1C2", "note": "(stereo not given)", "activity change, negative = growth inhibition": "4.07%"},
      {"smiles": "Cc1cc(C)n(S(=O)(=O)c2cccc([N+](=O)[O-])c2)n1", "activity change, negative = growth inhibition": "-14.9%"},
      {"smiles": "CCc1nc2ccc(C(=O)NC3CCN(Cc4ccccc4)CC3)cn2c1N(C)CCN1CCOCC1", "activity change, negative = growth inhibition": "-24.4%"},
      {"smiles": "CSc1ncnc2c1ncn2CC(=O)C1CCC2C3CCC4=CC(=O)CCC4(C)C3CCC12C", "note": "(stereo not given)", "Potency": "5.8 µM (active)"},
      {"smiles": "Cc1ccc(CC(=O)N(C)CC(=O)N(CC(C)C)c2c(N)n(CC(C)C)c(=O)[nH]c2=O)cc1C", "activity change, negative = growth inhibition": "-14.8%"},
      {"smiles": "CCN(CC)CCN(C(=O)c1cccc([N+](=O)[O-])c1)c1nc2ccc(OC)cc2s1", "activity change, negative = growth inhibition": "-6%"},
      {"smiles": "CCOC(=O)CN(Cc1ccc(OC)c(OC)c1)S(=O)(=O)c1ccc(OC)cc1", "activity change, negative = growth inhibition": "-19.3%"},
      {"smiles": "CC(=O)Oc1ccc(C)cc1N1C(=O)c2ccc(C(=O)O)cc2C1=O", "activity change, negative = growth inhibition": "-15.5%"},
      {"smiles": "CCOc1ccc(NC(=O)CSc2nncn2C)cc1", "activity change, negative = growth inhibition": "-14.2%"},
      {"smiles": "S=c1[nH]nc(-c2ccncc2)n1/N=C/c1ccccc1Cl", "activity change, negative = growth inhibition": "-7.12%"},
      {"smiles": "Cc1cc(Cl)c(S(=O)(=O)NCc2cccnc2)cc1OCC(N)=O", "activity change, negative = growth inhibition": "-3.14%"},
      {"smiles": "CCN(CC)c1ccc(/C=N/NC(=O)c2cnccn2)c(O)c1", "Potency": "4.11 µM (active)"},
      {"smiles": "NS(=O)(=O)c1ccc(NC(=S)N2CCCC2)cc1", "activity change, negative = growth inhibition": "17.6%"},
      {"smiles": "CCOC(=O)CN1CC23C=CC(O2)C(C(=O)Nc2ccc(F)cc2)C3C1=O", "note": "(stereo not given)", "activity change, negative = growth inhibition": "3.97%"},
      {"smiles": "CC(=O)N/C(=C\\c1ccc(F)cc1)C(=O)NC(Cc1ccccc1)C(=O)O", "note": "(stereo not given)", "activity change, negative = growth inhibition": "8.07%"},
      {"smiles": "CN1C(=O)C(CC(N)=O)N(NC(=O)c2ccc(Cl)cc2)C1=S", "note": "(stereo not given)", "activity change, negative = growth inhibition": "-2.93%"},
      {"smiles": "Cc1nc(Nc2ccccc2F)c2nnn(Cc3ccccc3Cl)c2n1", "activity change, negative = growth inhibition": "-1.73%"},
      {"smiles": "Cc1ccc(S(=O)(=O)NCC(=O)OCC(=O)N2CCc3ccccc32)cc1", "activity change, negative = growth inhibition": "-22.6%"},
      {"smiles": "COc1cc(C(C(=O)NC2CCCC2)N(C(=O)c2ccco2)c2ccccc2C(C)=O)cc(OC)c1OC", "note": "(stereo not given)", "activity change, negative = growth inhibition": "-27.1%"},
      {"smiles": "COC(=O)[C@@H](NC(=O)Nc1cc(Cl)ccc1C)C(C)C", "activity change, negative = growth inhibition": "-2.95%"},
      {"smiles": "Cc1ccc(Nc2nc(N)nc(CSc3nnc(C)s3)n2)cc1", "activity change, negative = growth inhibition": "-20.7%"},
      {"smiles": "O=C(O)COc1ccc(/C=N/O)cc1Br", "activity change, negative = growth inhibition": "-14.4%"},
      {"smiles": "COc1cc(/C=C(/NC(=O)c2ccc(Cl)cc2Cl)C(=O)O)cc(OC)c1OC", "activity change, negative = growth inhibition": "-3.62%"},
      {"smiles": "COC(=O)c1c(C)[nH]c(C(=O)NCCc2ccc(S(N)(=O)=O)cc2)c1C", "activity change, negative = growth inhibition": "2.2%"},
      {"smiles": "Cc1ccc(-c2c3c(=O)n(C)c(=O)n(C)c3cn2-n2cnnc2)cc1", "Potency": "20.6 µM (active)"},
      {"smiles": "Cc1csc(-c2coc3cc(O[C@@H]4O[C@H](CO)[C@@H](O)[C@@H](O)[C@H]4O)ccc3c2=O)n1", "activity change, negative = growth inhibition": "1.27% [at 9.04 µM]"},
      {"smiles": "O=C(Nc1cc(C(F)(F)F)ccc1Cl)c1cc(C2CC2)on1", "activity change, negative = growth inhibition": "-2.31%"},
      {"smiles": "O=S(=O)(c1ccc(F)cc1)N1CC=C(c2ccccc2)CC1", "activity change, negative = growth inhibition": "-29.1%"},
      {"smiles": "CCCCc1nc(SCC(=O)Nc2nnc(C(C)C)s2)n[nH]1", "activity change, negative = growth inhibition": "-3.34%"},
      {"smiles": "O=C(Cn1c(-c2ccccn2)nc2ccccc21)NCCN1CCOCC1", "activity change, negative = growth inhibition": "-13.9%"},
      {"smiles": "CCCCc1ccc(S(=O)(=O)NC(=O)C2(C)CCN2C(=O)c2ccccc2)cc1", "note": "(stereo not given)", "activity change, negative = growth inhibition": "-2.64%"},
      {"smiles": "CC1(c2ccc3ccccc3c2)NC(=O)NC1=O", "note": "(stereo not given)", "activity change, negative = growth inhibition": "-3.58%"},
      {"smiles": "COC(=O)c1c(NC(=O)COc2ccc(Cl)cc2Cl)sc2c1CC(C)(C)NC2(C)C", "Potency": "8.2 µM (active)"},
      {"smiles": "Cc1cccc(-n2cnc(C(=O)NNC(=S)Nc3ccccc3)c2)n1", "Potency": "23.1 µM (active)"},
      {"smiles": "Cc1ccc2c(c1)N(C(=O)Nc1ccc(Br)cc1F)CCO2", "activity change, negative = growth inhibition": "-14.3%"},
      {"smiles": "CS(=O)(=O)Nc1ccc(C(=O)N2CCCC2)cc1", "activity change, negative = growth inhibition": "1.79%"}
    ]}
  ]
}
